SMILES strings stand for the structures. The source made the active and inactive calls. The calls were made as follows: active = hit-call score of the fitted dose curve at least 0.9, where 1 is the maximum; inactive = score below 0.9.

Read-out in this assay: Tumor necrosis factor receptor superfamily member 6 (Homo sapiens) (UniProt P25445)
Description: LTEA_HepaRG_FAS: Life Technologies and Expression Analysis (LTEA) Assay for Fas cell surface death receptor (FAS) using HepaRG (AID 2283447). To be noted: mRNA level, 48 h; actives raise or lower the signal. Here is the method: LTEA_HepaRG is a cell based, multiplexed-readout assay that uses HepaRG, a human liver cell line, with measurements taken at 48 hours after chemical dosing on a 96-well plate.LTEA_HepaRG_FAS is one of 102 assay component(s) measured in the LTEA HepaRG cell culture assay. It is a marker of Cell proliferation, survival, death.Data from the assay component LTEA_HepaRG_FAS was analyzed into 1 endpoint. This assay endpoint, LTEA_HepaRG_FAS, was analyzed with bidirectional fitting relative to DMSO as the negative control and baseline of activity. Using a type of inducible reporter, measures of mRNA induction for gain or loss-of-signal activity can be used to understand regulation of transcription factor activity. To generalize the intended target to other relatable targets, this assay endpoint is annotated to the cytokine receptor intended target family, where the subfamily is TNF receptor.
A total of 1060 chemcials from the ToxCast library were tested in eight-point concentration-response experiments. Cell culture and cytotoxicity assays were conducted at Thermo Fisher Scientific's Custom Services facility (Madison, WI). A single lot of human HepaRG cells (Thermo Fisher Scientific, Frederick, MD) was used for the cell culture experiments. 96-well format collagen type I coated plates of human HepaRG cells were prepared using established methods. Briefly, cryopreserved HepaRG cells were thawed, plated at a density of approximately 100,000 cells/well in HepaRG Thaw, Plate, and General Purpose media (HPRG770, Thermo Fisher Scientific), and incubated for 48 hours. 0.5% DMSO was selected as vehicle control to balance the requisite need of DMSO in HepaRG cultures to maintain differentiation (for example, baseline metabolism, proportions of hepatocytes vs. cholangiocytes), while enabling further hepatic receptor pathway activation (for example, PXR and CAR) in response to chemical exposure. 48 hours after plating, the culture medium was replaced with HepaRG Serum-Free Incudtion Media. Cells were exposed to each test chemical in duplicate and maintained in CO2 incubators for another 48 hours. Chemical plates were thawed to room temperature and 200x concentrations of treatment groups were prepared. 8-point conentration-reponse curves were made with the highest exposure at 100 uM, followed by half-log dilutions, all in 0.5% DMSO. Each test plate contained variouse controls, induction positive controls (1mM phenobarbital), cytotoxicity positive controls ([…] aflatoxin B1), vehicle controls (0.5% DMSO), and total lysis controls (0.5% DMSO). Cell morphology images were taken using an Essen IncuCyte FLR automated microscope, with six 96-well plates imaged in about 24 minutes. Images were captured and exported and JPEG files. Spent culture media was transfered to black-well plates for the LDH assay, and remaining media was sorted at -80 C for later use. Cells were treated with RLT buffer and frozen until shipped for gene expression analysis. Total RNA was isolated from the cell suspension in 75 uL of Buffer RLT (Qiagen, Germantown, MD 20874) by Quintiles/Expression Analysis (Durham, NC) using a custom isolation procedure. Total RNA from each plate well was transferred to a preamplification plate. Fluidigm's 96.96 Dynamic ArrayTM (Fluidigm, Amsterdam, the Netherlands) technology was used for gene expression analyses by quantitative reverse transcription polymerase chain reaction (qRT-PCR, performed by Quintiles/Expression Analysis, Durham, NC)89. Standard TaqManTM Assays (Applied Biosystems/ThermoFisher Scientific, Foster City, CA) were used to assess the expression of 93 genes selected based on their selectivity and sensitivity to important hepatic receptors known to be modulated by environmental chemicals; importance in human hepatocyte functionality; and hepatotoxicity. […]
Regarding `CCC(C)n1c(=O)[nH]c(C)c(Br)c1=O` (stereo not given), the compound was called inactive.

Take `CCOc1nc(F)cc2nc(S(=O)(=O)Nc3c(Cl)cccc3Cl)nn12`: the compound was called inactive. Still for that read-out and setting: in the case of `Cn1c(-c2ccccc2)cc(-c2ccccc2)[n+]1C` it was “inactive”; in that of `COC(=O)c1c(C(F)F)nc(C(F)(F)F)c(C2=NCCS2)c1CC(C)C`, “inactive”; in that of `COP(=S)(OC)SCn1nnc2ccccc2c1=O`, “inactive”. The same measure, in the same setting: in the case of `CC(C)(C)C(=O)C(Oc1ccc(Cl)cc1)n1cncn1` (stereo not given) it was “inactive”.

Take `CCCCC(O)(Cn1cncn1)c1ccc(Cl)cc1Cl` (stereo not given): the AC50 was 87.4 µM (active). Consider `COc1cc(OC)nc(NC(=O)NS(=O)(=O)c2ncccc2OCC(F)(F)F)n1`, for which the compound was called inactive. Still for that read-out and setting: in the case of `CSC(=O)c1c(C(F)F)nc(C(F)(F)F)c(C(=O)SC)c1CC(C)C` it was “inactive”. Still for that read-out and setting: in the case of `CC1(C)CCC(=Cc2ccc(Cl)cc2)C1(O)Cn1cncn1` (stereo not given) it was “inactive”; in that of `COC(=O)NS(=O)(=O)c1ccc(N)cc1`, “inactive”; in that of `O=P(O)(O)CCCl`, “inactive”.

Turning to `N#Cc1c[nH]cc1-c1cccc2c1OC(F)(F)O2`, the compound was classed as inactive. Still for that read-out and setting: in the case of `N#CN=C1SCCN1Cc1ccc(Cl)nc1` it was “inactive”; in that of `CCCCC(C#N)(Cn1cncn1)c1ccc(Cl)cc1` (stereo not given), “inactive”. Still for that read-out and setting: in the case of `CCCN(CC)CC1COC2(CCC(C(C)(C)C)CC2)O1` (stereo not given) it was “inactive”. Same read-out and setting: in the case of `CCOc1cc(C(C)(C)C)ccc1C1COC(c2c(F)cccc2F)=N1` (stereo not given) it was “inactive”; in that of `CC(C)N1C(=O)N(c2ccccc2)CSC1=NC(C)(C)C`, “inactive”.

Consider `CC(C)NC(=O)N1CC(=O)N(c2cc(Cl)cc(Cl)c2)C1=O`, for which the call was inactive. `CC1(C)CON(Cc2ccccc2Cl)C1=O`: the compound was classed as inactive. Still for that read-out and setting: in the case of `Clc1nc(Cl)nc(Nc2ccccc2Cl)n1` it was “inactive”.

As for `CC(C)Nc1nc(Cl)nc(NC(C)C)n1`, the call was inactive. Still for that read-out and setting: in the case of `CCSC(=O)N1CCCCCC1` it was “inactive”; in that of `Clc1cccc(C(Cl)(Cl)Cl)n1`, “inactive”; in that of `O=C1C2CC=CCC2C(=O)N1SC(Cl)(Cl)Cl` (stereo not given), “inactive”.

On to `CC(C)=CC1C(C(=O)OCc2coc(Cc3ccccc3)c2)C1(C)C` (stereo not given), for which the result was inactive. With `COCC(=O)N(c1c(C)cccc1C)C(C)C(=O)OC` (stereo not given), the result was inactive. On to `COP(=O)(OC)O/C(C)=C/C(=O)N(C)C`, for which the compound was classed as inactive.

As for `O=C(O)c1c(Cl)ccc2cc(Cl)cnc12`, the outcome was inactive. Regarding `CC(C)C1(C)N=C(c2ncccc2C(=O)O)NC1=O` (stereo not given), the call was inactive. For the compound `CO/N=C(/C1=NOCCO1)c1ccccc1Oc1ncnc(Oc2ccccc2Cl)c1F`, the AC50 is 50 µM (active). For `Nc1c(Cl)c(Cl)nc(C(=O)O)c1Cl`, the compound was classed as inactive.

On to `O=C(Nc1ccccc1-c1ccc(Cl)cc1)c1cccnc1Cl`, for which the call was inactive. On the same count and under the same terms, in the case of `COP(=S)(OC)Oc1ccc([N+](=O)[O-])c(C)c1` it was “inactive”; in that of `COc1cc(Cl)c(OC)cc1Cl`, “inactive”. On the same count and under the same terms, in the case of `COC(=O)NC(=S)Nc1ccccc1NC(=S)NC(=O)OC` it was “inactive”. Still for that read-out and setting: in the case of `C=CCOC(=O)C(C)(C)OC(=O)c1cc(-n2c(=O)cc(C(F)(F)F)n(C)c2=O)ccc1Cl` it was “inactive”. With `CC1(C)C(C(=O)OC(C#N)c2cccc(Oc3ccccc3)c2)C1(C)C` (stereo not given), the call was inactive.

Regarding `CCN(CC)c1nc(C)cc(OP(=S)(OC)OC)n1`, the result was inactive. In the case of `O=c1n(Cl)c(=O)n(Cl)c(=O)n1Cl`, the call was inactive.

A word on the AC50: it is the concentration giving half of the maximal activity seen.

These data come from PubChem BioAssay (EPA / NIEHS).
